Screens deposited in PubChem by National Center for Advancing Translational Sciences (NCATS).
GLP1R inv ag: qHTS of GLP-1 Receptor Inverse Agonists (Inhibition Mode); Glucagon-like peptide 1 receptor (Homo sapiens), P43220; HEK293 GLP-1R CRE-luciferase, luminescence, 24 h; GLP-1R form is constitutively active; Potency, µM (doses to about 38.3 µM), usual class: inhibitors; 410,000 compounds, 1.6% hits; AID 624417, 2012; note: nearly all actives have a fitted effect of over 55% in size
Target sequence (P43220 whole entry, looked up): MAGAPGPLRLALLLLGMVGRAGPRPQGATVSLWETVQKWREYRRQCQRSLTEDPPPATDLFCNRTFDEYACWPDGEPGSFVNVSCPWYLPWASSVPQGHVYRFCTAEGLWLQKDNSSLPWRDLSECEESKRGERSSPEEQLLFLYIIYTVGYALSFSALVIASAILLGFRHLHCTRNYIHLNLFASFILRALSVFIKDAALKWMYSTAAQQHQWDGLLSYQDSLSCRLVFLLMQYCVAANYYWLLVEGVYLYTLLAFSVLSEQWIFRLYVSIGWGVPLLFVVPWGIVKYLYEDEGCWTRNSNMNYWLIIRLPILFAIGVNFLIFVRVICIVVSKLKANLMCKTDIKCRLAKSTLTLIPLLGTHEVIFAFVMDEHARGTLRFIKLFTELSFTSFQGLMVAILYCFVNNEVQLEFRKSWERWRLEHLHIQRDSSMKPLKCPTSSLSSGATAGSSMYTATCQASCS
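Cells are plated, allowed 12 hours at 37 deg C, then treated with compounds for 24 hr before luciferase detection reagent is added and luminescence is read after 12 min at room temperature. The HEK293 line carries constitutively active GLP-1R with a cAMP-responsive reporter.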
GLP1R ag: qHTS of GLP-1 Receptor Agonists; Glucagon-like peptide 1 receptor (Homo sapiens), P43220; HEK293 GLP-1R CRE-luciferase, luminescence, 4-6 h; cells express a hypersensitive GLP-1R form; Potency, µM (titrated, usually from 45.6 µM), most hits filed as activators; 380,000 compounds, 0.007% hits; AID 624172, 2012
GLP1R cytotox: qHTS of GLP-1 Receptor Inverse Agonists: Cytotox Screen; Potency, µM (doses to about 38.3 µM), most hits filed as inhibitors; 410,000 compounds, 0.13% hits; HEK293 cAMP-luciferase reporter cells, luminescence, 24 h;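 note: loss of luciferase light is scored as toxicity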
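To flag toxic compounds, the library was rerun on cells for 24 hr at 37 deg C and 5% CO2. Viability-linked luminescence was captured 12 min after adding luciferase detection reagent.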
ClpP mod: qHTS Assay for Activators of ClpP; purified B. subtilis ClpP, FRET peptide cleavage, 20 min; Potency, µM (top dose mostly 57.5 µM); ATP-dependent Clp protease proteolytic subunit (Bacillus subtilis (strain 168)), P80244; AID 651965, 2013; 340,000 compounds, 1.9% hits; active = well fitted falling curve with a large enough effect; inconclusive = small, poorly fitted or top-dose-only effect; inactive = no such curve, though single readings can be large or run the other way; note: the source files actives as falling curves though it sought activators and does not explain the sign; nearly all actives have a fitted effect of over 65% in size
Target sequence (P80244 whole entry, looked up): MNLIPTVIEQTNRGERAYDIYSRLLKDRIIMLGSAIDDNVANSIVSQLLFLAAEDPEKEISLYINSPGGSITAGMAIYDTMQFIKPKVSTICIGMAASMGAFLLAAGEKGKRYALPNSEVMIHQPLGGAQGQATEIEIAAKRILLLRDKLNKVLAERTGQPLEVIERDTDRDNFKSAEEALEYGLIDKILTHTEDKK
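Buffer: 100 mM Tris/HCl pH8, 100 mM KCl, 0.05% low protease BSA, 2.5% glycerol, 0.01% Tween-20. ClpP 10 microg/mL final; 20 min RT; delta FRET normalized to ADEP and DMSO controls.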
Large screens that a line does not name were inactive. A selection: hits, their analogues and other compounds. The true share with any hit is near 3.2%. Unless noted, calls come from the whole dose curve; as a rule, active = well fitted curve in the direction sought with a large enough effect; inconclusive = small, poorly fitted or top-dose-only effect, or another doubt; inactive = no such curve, though single readings can be large; an effect the other way counts as inactive or inconclusive.

CCCCN(Cc1cc2cc(OC)ccc2[nH]c1=O)C(=O)COc1ccccc1	none
COc1ccc(N2CCN(C(=O)c3cc(NS(=O)(=O)c4ccc(F)cc4)ccn3)CC2)cc1	none
Cc1ccc(C(O)(C(=O)NNc2ccccn2)c2ccc(C)cc2)cc1	none (no result: ClpP mod)
CCOC(=O)c1ccc(NS(=O)(=O)c2cc(-c3onc(C)c3C)ccc2C)cc1	none (no result: GLP1R ag)
NC(=O)c1ccccc1NC(=O)C1CCCN(c2ncnc3onc(-c4ccc(F)cc4)c23)C1 (centres undefined)	none (no result: GLP1R ag)
CNC(=S)N(Cc1cccs1)Cc1cc2ccc(OC)cc2[nH]c1=O	none
O=C(NCCc1ccccn1)C1CCN(S(=O)(=O)c2ccc(Cl)cc2)CC1	none
O=C(C[n+]1ccccc1Cl)c1ccccc1	none (no result: GLP1R inv ag, GLP1R ag, GLP1R cytotox)
Cc1ccc(NC(=O)Cn2c(=O)n(CCCCCC(=O)NCc3ccc(F)cc3)c(=O)c3sccc32)cc1C	none (no result: GLP1R ag)
Cc1[nH]nc2c1C(c1ccc(O)cc1)C1=C(CC(C)(C)CC1=O)N2 (centres undefined)	none (no result: ClpP mod)
Cc1ccc(NC(=O)CN(C)C(=O)C(Sc2ccccc2)c2ccccc2)cc1 (centres undefined)	GLP1R inv ag 8.9µM
O=S(=O)(c1nccs1)N1CCN(c2nc(-c3cccs3)nc3ccccc23)CC1	none (no result: GLP1R inv ag, GLP1R ag, GLP1R cytotox)
Nc1ccccc1SCc1csc(-c2ccc(Cl)cc2)n1	GLP1R inv ag 10µM
Cc1ccc(NC(=O)c2ccc3nc(Cc4ccccc4)oc3c2)cc1F	GLP1R inv ag inconclusive (no result: GLP1R ag)
COc1cccc2c1Oc1ncccc1N(c1ccc(C(=O)NCc3ccccc3C)s1)C2	ClpP mod 31.6µM (no result: GLP1R ag)
COc1cccc(/C=C/C(=O)OCC(=O)Nc2cc(C(F)(F)F)ccc2Cl)c1	ClpP mod 35µM
COc1cccc(-c2cnc(NCc3cc(Cl)ccc3O)n2C)c1	GLP1R inv ag inconclusive, ClpP mod 28µM
NC(=O)C1=C(N=C2CCCCC2)CCCC1	ClpP mod 32µM
OCCC1CN(CCCc2ccccc2)CCN1Cc1ccc(F)cc1 (centres undefined)	GLP1R inv ag inconclusive, ClpP mod 31.6µM
Cc1ccc(Oc2ncccc2/C=N/OCc2ccc(Cl)c(Cl)c2)cc1	GLP1R inv ag 10µM
Cc1cccc(-c2nc(Nc3cccc(O)c3)c3ccccc3n2)c1	GLP1R inv ag 6.3µM
CCOc1ccc(N(Cc2cc3cc(OC)ccc3[nH]c2=O)S(C)(=O)=O)cc1	ClpP mod 28.2µM
Oc1ccc(CN2CCCCC2)nc1-c1ccccc1	ClpP mod 35.5µM
Cc1ccc(NC(=O)Cc2coc3ccc(C(C)C)cc23)cc1Cl	GLP1R inv ag inconclusive (no result: GLP1R ag)
COC(=O)c1cc(=O)nc2sc(-c3ccc(F)cc3)nn12	ClpP mod 28µM
CNCC(O)CN(c1ccccc1)c1ccccc1 (centres undefined)	GLP1R inv ag 6.3µM (no result: ClpP mod)
CN1CCN(c2nc(-c3ccc(C(C)(C)C)cc3)nc3ccccc23)CC1	GLP1R inv ag 8.91µM
CC(Nc1nc(N2CCCCC2)nc2ccccc12)c1ccccc1 (centres undefined)	GLP1R inv ag inconclusive, GLP1R cytotox inconclusive, ClpP mod 28.2µM
O=C(Nc1cc(Cl)cc(Cl)c1)C1CC(=O)N(C2CCCC2)C1 (centres undefined)	GLP1R inv ag 8.9µM
O=C(c1nn(Cc2ccccc2)c(=O)c2ccccc12)N1CCN(C/C=C/c2ccccc2)CC1	GLP1R inv ag 7.9µM
CC(=O)Nc1ccc(C)cc1-c1nc2ccccc2n(CC(=O)c2ccc(Cl)cc2)c1=O	none (no result: GLP1R ag)
COc1ccc(F)cc1NC(=O)C1CCN(c2nc(-c3ccc(OC)c(OC)c3)no2)CC1	none (no result: GLP1R ag)
COC[C@@H](c1ccc(C(F)(F)F)cc1)N1CCN(C2(C)CCN(C(=O)c3c(C)ncnc3C)CC2)C[C@@H]1C	none (no result: GLP1R inv ag, GLP1R cytotox, ClpP mod)
O=c1c2c3c(sc2n(Cc2ccccc2F)c(=O)n1-c1ccc(Cl)cc1)CCCC3	none
COc1ccccc1CNC(=O)CSc1nnc(C)c2c(C)n(-c3ccccc3)nc12	none (no result: GLP1R ag)
COc1ccc(NC(=O)Cn2nc(-c3ccncc3)ccc2=O)cc1Cl	none (no result: GLP1R ag)
CCOC(=O)N1CCN(S(=O)(=O)c2ccc(C(=O)N(CCN(C)C)c3nc4ccc(Cl)cc4s3)cc2)CC1	GLP1R inv ag 8.9µM
CCc1ccc2oc(-c3ccc(C)c(NC(=O)COc4ccc(Cl)cc4)c3)nc2c1	none (no result: GLP1R inv ag, GLP1R ag, GLP1R cytotox)
Cc1cc(C(=O)OC(C)C(=O)Nc2nc(-c3ccccc3)cs2)c(C)o1 (centres undefined)	GLP1R inv ag 10µM
CCN(CC)CCNc1ccc(CO)c2oc3cc(Cl)ccc3c(=O)c12	GLP1R inv ag 4.47µM
Cc1cccc(CCNC(=O)c2cc3c(=O)[nH]c4ccc(C)cc4c3s2)c1	none (no result: GLP1R ag)
O=C(Nc1ccccc1Oc1ccccc1)c1cc([N+](=O)[O-])ccc1Cl	GLP1R inv ag 4.47µM
CCc1ccccc1NC(=O)COCc1cc(-c2ccco2)on1	none (no result: GLP1R ag)
CC(=O)N=c1sc2nc3ccccc3nc2n1N(C(C)=O)C(C)=O	ClpP mod 28.2µM
COc1cc2c(cc1NC(=O)COC(=O)C(CCSC)NC(=O)c1ccccc1Cl)oc1ccccc12 (centres undefined)	ClpP mod 25µM
COc1ccccc1NC(=S)NC(=O)c1c(-c2ccccc2Cl)noc1C	GLP1R inv ag 4µM
CCN(CC)C(=O)Oc1ccc(Br)cc1C(=O)Nc1ccc(F)cc1F	GLP1R inv ag inconclusive, ClpP mod 31.6µM
CCc1cccc(CC)c1NC(=S)NCCc1c(C)[nH]c2ccc(C)cc12	GLP1R inv ag 7.9µM
CC(C)N(Cc1ccccc1)C(=O)CN1C(=O)COc2ccc(S(=O)(=O)N3CCCCCC3)cc21	GLP1R inv ag 7.9µM
COCCn1c(SCC(=O)c2c[nH]c3ccccc23)nc2cc(C(=O)NCC(C)C)ccc2c1=O	none (no result: GLP1R ag)
CCOC(=O)c1c(-c2ccc(C)cc2)csc1NC(=O)c1cc(=O)c2ccc(C)cc2o1	none (no result: GLP1R ag)
Cc1cc(C(=O)OCC(=O)Nc2nc(-c3ccccc3)cs2)c(C)o1	none
O=C(O)c1ccccc1C1=Nc2ccc(O)cc2Oc2cc(O)ccc21	ClpP mod 14µM
COc1ccc(C2C(C#N)=C(C)NC3=C2C(=O)CC(C)(C)C3)c(OC)c1 (centres undefined)	ClpP mod inconclusive
COc1ccc(-c2ccc(C)cc2)cc1[C@H]1[C@@H]2C=CCC[C@@]2(C)C(=O)N1Cc1ccccc1	GLP1R inv ag 10µM, ClpP mod inconclusive
O=[N+]([O-])c1ccc(OC/C=C2\Oc3ccc([N+](=O)[O-])cc3C2N2CCOCC2)cc1 (centres undefined)	GLP1R inv ag inconclusive
